This is a sample that favours compounds with a hit; in the whole collection about 28% have one here.
CYP2C9 activ: activators of human CYP2C9; 1.4% of 96,000 active; activation factor at 5 µM; recombinant CYP2C9, luciferin-H conversion, luminescence; active compounds read high; factor 1 = untreated enzyme, 0 = blocked;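 active = activation factor of 2 or more for CYP2C9 at a 5 µM dose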
Target sequence (P11712 whole entry, looked up): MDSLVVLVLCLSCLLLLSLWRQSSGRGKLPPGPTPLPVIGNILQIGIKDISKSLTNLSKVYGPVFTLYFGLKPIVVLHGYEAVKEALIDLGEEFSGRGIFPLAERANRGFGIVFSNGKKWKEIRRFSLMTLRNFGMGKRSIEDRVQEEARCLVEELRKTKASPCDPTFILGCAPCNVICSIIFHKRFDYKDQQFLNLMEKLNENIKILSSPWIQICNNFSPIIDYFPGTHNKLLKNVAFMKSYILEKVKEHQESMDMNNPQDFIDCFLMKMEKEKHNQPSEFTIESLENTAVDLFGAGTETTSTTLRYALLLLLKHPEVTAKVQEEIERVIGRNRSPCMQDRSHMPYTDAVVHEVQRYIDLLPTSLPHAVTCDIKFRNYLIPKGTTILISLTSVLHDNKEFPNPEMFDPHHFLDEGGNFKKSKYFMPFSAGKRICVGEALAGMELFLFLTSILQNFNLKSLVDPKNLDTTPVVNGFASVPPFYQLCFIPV
CYP2C19 inh: inhibitors of human CYP2C19 | 21% of 96,000 active | P33261 | inhibition, % at 5 µM | CYP2C19 Supersomes, luciferin-H EGE luminescence, 30 min;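 active = CYP2C19 inhibition above a set limit at 5 µM in the primary screen, cut at about 50% in these data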
Pyk2 oligo antag: antagonists of human Pyk2 oligomerization; Q14289; Q293 cells, Pyk2 FERM NanoBiT luminescence; active compounds read low; z-score (the deposit names both 25 µM and 10 µM); 0.83% of 99,000 active;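 active = Z-score of -3 or lower, scaled per plate to the spread of control and sample wells; inactive = z-score above -3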;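 also: negative z-score means lost luminescence so less FERM oligomerization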
CYP2C9 inh: inhibitors of human CYP2C9. P11712. CYP2C9 Supersomes, luciferin-H conversion, luminescence. inhibition, % at 5 µM. 20% of 96,000 active. AID 777;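 active = blocking of liver enzyme CYP2C9 beyond about 50% at 5 µM, limit read from the data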
CYP2C19 activ: increases human CYP2C19 enzyme activity; 96,000 tested, under 10 active; P33261; activation factor at 5 µM; recombinant CYP2C19, luciferin-H EGE luminescence; active compounds read high; 0 = fully inhibited enzyme, 1 = untreated enzyme;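 active = activation factor of at least 2 at 5 µM in the primary screen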
A number is an active result; – = inactive; · = no result given.

SMILES	CYP2C9 activ	CYP2C19 inh	Pyk2 oligo antag	CYP2C9 inh	CYP2C19 activ
COc1ccc(C2C(C(=O)Nc3ccc4c(c3)OCCO4)c3ccccc3C(=O)N2C)cc1 (stereo not drawn)	–	–	–	–	–
COC(=O)c1ccc(/C=N/NC(=O)CC(=O)NCC(C)C)cc1	–	–	–	–	–
CCCCN(CCCC)c1ccc(C(=O)c2ccccc2C(=O)O)c(O)c1	–	–	–	64	–
Cc1cc2c(cc1C)CSC(c1ccc3ccccc3c1O)SC2	–	53	–	92	–
CCCN(CCC)CC(O)COc1ccc([N+](=O)[O-])cc1 (stereo not drawn)	–	–	–	–	–
O=C(CCCOc1ccc(Cl)cc1Cl)N/N=C\C1CCCCC1	–	92	–	–	–
CC1=C(C(=O)OC(C)C)C(c2cccc(F)c2)N2C(=O)C(C)SC2=N1 (stereo not drawn)	–	81	–	70	–
Cc1ccccc1-n1nc2c(c1NC(=O)c1ccc(Br)o1)CSC2	–	–	–	56.8	–
CCOC(=O)C1CCCN(C(=O)c2ccco2)C1 (stereo not drawn)	–	–	–	–	–
CCCN1CCN(c2ncnc3c2nnn3Cc2ccccc2)CC1	–	–	–	–	–
Oc1c(C(c2cccs2)N2CCN(c3cccc(Cl)c3)CC2)sc2ncnn12 (stereo not drawn)	–	–	·	54	–
CCC(OC(=O)c1cc2sccc2n1C)C(=O)NCc1ccco1 (stereo not drawn)	–	53.9	–	71.9	–
O=C1NCCCC1C(=O)N/N=C/c1ccccc1 (stereo not drawn)	–	–	–	–	–
N/C(Cc1ccc(Cl)cc1Cl)=N\OC(=O)c1cccs1	–	54	–	–	–
CCc1c(C(=O)Nc2ccc(S(=O)(=O)N3CCOCC3)cc2)csc1C	–	–	–	–	–
CCOC(=O)c1cnc(-n2nc(C)cc2C)nc1N(CC)CC	–	–	–	78.6	–
Fc1ccc(-c2nnc(CN3CCN(c4ncc(C(F)(F)F)cc4Cl)CC3)o2)cc1	–	–	–	–	–
CC(C)(C)c1cc(C(=O)O)c(CN2CCCCC2)o1	–	–	–	–	–
C=CCn1c(-c2csc(-c3ccccc3)n2)n[nH]c1=S	–	–	–	–	–
O=c1c2ccccc2nnn1CSc1nnc(-c2cccnc2)n1-c1ccccc1F	–	75	–	–	–
COc1cccc(C(=O)CSc2nnc(-c3cccs3)o2)c1	·	·	–	·	·
CC(C)(C)NS(=O)(=O)c1ccc(NS(=O)(=O)Cc2ccccc2)cc1	–	71.8	–	81.2	–
Cc1nc2ccccc2n1C1CCN(CC(=O)NCc2ccc(F)cc2)CC1	–	–	–	–	–
CCOC(=O)N1CCN(C(=O)CNC(=O)c2nn(-c3ccc(OC)cc3)c(=O)c3ccccc23)CC1	–	–	–	–	–
CCCc1cc(=O)[nH]c(Nc2cc(OC)ccc2OC)n1	–	–	–	–	–
SMILES	CYP2C9 activ	CYP2C19 inh	Pyk2 oligo antag	CYP2C9 inh	CYP2C19 activ
CCc1cccc(Oc2nn[nH]n2)c1	–	–	–	–	–
COc1ccccc1NC(=O)C1=C(C)N(c2ccccc2)C(=S)NC1c1cccc(C(F)(F)F)c1 (stereo not drawn)	–	92	–	96	–
COC(=O)c1c(C)[nH]c(C(=O)CSc2ccc(Cl)cc2)c1C	–	–	–	68	–
CCCCNC(=O)COC(=O)c1cc(F)c(F)cc1Cl	·	·	–	·	·
CC1CCCC(NC(=O)c2n[nH]c(=O)c3ccccc23)C1C (stereo not drawn)	–	–	–	–	–
O=C(CN1CCN(c2cccc(C(F)(F)F)c2)CC1)Nc1cccc(C(F)(F)F)c1	–	–	–	58	–
CSC(=NC#N)N1CCN(c2ccc(Cl)cc2)CC1	–	85.5	–	–	–
O=S(=O)(c1ccc(Cl)s1)N1CCN(C/C=C/c2ccccc2)CC1	–	78	–	80	–
COc1ccccc1N(CC(=O)NC1CCCC1)C(=O)c1csnn1	–	90.9	–	–	–

Compound activity (PubChem)
